Measurements published in PubChem BioAssay (EPA / NIEHS).
Inconclusive results are not listed. Calls of active or inactive are those of the source. Rule for the calls, unless noted: active = hit-call score of the fitted dose curve at least 0.9, where 1 is the maximum; inactive = score below 0.9.

Experiments:
[1] = APR_HepG2_CellCycleArrest_24hr: Apredica 24-hour HepG2 Assay for Cell Cycle Arrest (AID 2282905); conditions: imaging, actives raise or lower the signal;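 note: cell cycle arrest scored as ratio of 2N to 4N nuclear DNA content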
How it was run: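 HepG2, 24 hr dosing, 10-pt 0.39–200 uM in duplicate, 0.5% DMSO. Fixed 3.7% formaldehyde, permeabilized 0.5% Triton X-100, Hoechst 33342 2 ug/mL. Imaged 20x; nuclear DNA content quantified; bidirectional fit vs DMSO.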

[2] = APR_HepG2_NuclearSize_24hr: Apredica 24-hour HepG2 Assay for Nuclear Size (AID 2282907); conditions: high-content imaging, actives raise or lower the signal
How it was run: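 HepG2, 24 hr dosing, 10-pt 0.39–200 uM, duplicates, 0.5% DMSO final; 3.7% formaldehyde fix, 0.5% Triton X-100; Hoechst 33342 nuclear stain; ArrayScan HCS, Cell Cycle analysis → nuclear size; bidirectional fit vs DMSO.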

[3] = APR_HepG2_CellLoss_24hr: Apredica 24-hour HepG2 Assay for Cell Loss (AID 2282908); conditions: high-content imaging;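 for AC50: fit in both directions so a hit may be cell loss or gain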
How it was run: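 10-pt dose, 0.39–200 uM, n=2/plate; DMSO 0.5% v/v final as negative control. Fix 3.7% formaldehyde 30 min RT, permeabilize 0.5% Triton X-100, stain Hoechst 33342 2 ug/mL, image 20x. Nuclear count, bidirectional fit vs DMSO.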

[4] = APR_HepG2_MicrotubuleCSK_24hr: Apredica 24-hour HepG2 Assay for Microtubule CSK Stabilty (AID 2282909); conditions: HepG2 microtubule cytoskeleton imaging, actives raise or lower the signal
How it was run: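 Human liver HepG2, 24 h dosing, 0.39–200 uM ×10 conc, dup, 0.5% DMSO. 3.7% formaldehyde fix, 0.5% Triton perm, anti-alpha-tubulin (1:200)/Cy5 secondary + Hoechst. HCS imaging, 6 fields/well; gain/loss fit vs DMSO.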

[5] = APR_HepG2_MitoticArrest_24hr: Apredica 24-hour HepG2 Assay for Mitotic Arrest (AID 2282910); conditions: high-content imaging, actives raise or lower the signal
How it was run: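 HepG2 human liver cells were exposed to compounds at 0.39–200 uM (10 concentrations, duplicate) in 0.5% v/v DMSO for 24 hr, then fixed and immunostained for phospho-histone H3 with Hoechst 33342. Mitotic arrest came from HCS fluorescent imaging, fitted bidirectionally against DMSO.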

[6] = APR_HepG2_MitoMembPot_24hr: Apredica 24-hour HepG2 Assay for Mitochondrial Membrane Potential (AID 2282911); conditions: imaging, actives raise or lower the signal
How it was run: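 HepG2 human liver cells were exposed 24 hr to compounds at 0.39–200 uM (final DMSO 0.5% v/v) in duplicate. MitoTracker Red CMXRos (250 nM, 30 min) was loaded before formaldehyde fixation; fluorescence was imaged by ArrayScan HCS and fitted bidirectionally versus DMSO.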

[7] = APR_HepG2_MitoMass_24hr: Apredica 24-hour HepG2 Assay for Mitochondrial Mass (AID 2282912); conditions: high-content imaging, actives raise or lower the signal
How it was run: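 Mitochondrial mass is read as MitoTracker Red fluorescence intensity from automated imaging, with bidirectional curve fitting relative to DMSO. HepG2 cells received compound (0.39–200 uM, 0.5% DMSO final) for 24 hr and were dye-loaded (250 nM, 30 min) before formaldehyde fixation.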

[8] = APR_HepG2_CellCycleArrest_72hr: Apredica 72-hour HepG2 Assay for Cell Cycle Arrest (AID 2282914); conditions: high-content imaging, actives raise or lower the signal
How it was run: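 HepG2 cells were exposed to compounds at 0.39–200 uM (0.5% v/v DMSO final, duplicates) for 72 hr, fixed in 3.7% formaldehyde, permeabilized and stained with Hoechst 33342. Nuclear DNA content was quantified by high-content imaging; gain or loss of signal was fitted bidirectionally against DMSO.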

[9] = APR_HepG2_p53Act_24hr: Apredica 24-hour HepG2 Assay for p53 Activation (AID 2282913); conditions: high-content imaging, actives raise or lower the signal;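 note: p53 protein immunofluorescence averaged per cell in HepG2 with Hoechst nuclei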
How it was run: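 HepG2 cells exposed 24 hr to compounds at 0.39–200 uM (10 concentrations, duplicate), final DMSO 0.5% v/v. After formaldehyde fixation and Triton permeabilization, p53 was immunolabeled (sheep anti-p53, Cy5 secondary) with Hoechst 33342 nuclear counterstain, then imaged by high-content fluorescence microscopy.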

[10] = ACEA_ER_80hr: ACEA Biosciences xCELLigence Real-Time Cell Analysis on Estrogen Receptor Agonism for Proliferation (AID 2282667; active = hit-call score of the fitted dose curve at least 0.9, where 1 is the maximum); conditions: T47D proliferation, impedance (xCELLigence), 80 h
How it was run: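 T47D human breast cells were seeded on electrode plates, monitored overnight, then exposed continuously to compounds in eight-point 1:4 dilutions from 100 uM (max 0.5% DMSO). Impedance-based growth was read at 80 h, fitted upward relative to DMSO.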

Measured: AC50

CN1CCC[C@H]1c1cccnc1
inactive: [1] | [2] | [3] | [4] | [5] | [6] | [7] | [8]

CCCCCCCCCCCCN1CCCC1=O
inactive: [4] | [6] | [9]
active: [1] 53.5 µM | [2] 75.3 µM | [3] 47.4 µM | [5] 68.7 µM | [7] 51 µM | [8] 42.6 µM

CCCCOCCO
inactive: [1] | [2] | [3] | [4] | [5] | [6] | [7] | [9] | [8]

ClC1=C(Cl)C(Cl)(Cl)C(Cl)=C1Cl
inactive: [1] | [2] | [3] | [4] | [5] | [6] | [7] | [9] | [8]

c1ccc2cc3c(ccc4ccccc43)cc2c1
inactive: [2] | [4]
active: [1] 67.6 µM | [3] 48.1 µM | [5] 65.7 µM | [7] 55.8 µM | [9] 103 µM | [8] 17.4 µM

O=C(O)c1ccccc1C(c1ccc(O)cc1)c1ccc(O)cc1
active: [8] 100 µM
inactive: [1] | [2] | [3] | [4] | [5] | [7]

CC(=O)CC(C)(C)O
inactive: [2]
active: [10] 16.2 µM | [1] 0.0392 µM | [3] 19.8 µM | [4] 0.0415 µM | [5] 0.0402 µM | [7] 8.56 µM | [9] 0.106 µM | [8] 32.1 µM

Oc1cc2ccccc2c2ccccc12
inactive: [2] | [8]
active: [1] 37.1 µM | [3] 13.1 µM | [4] 55 µM | [5] 7.13 µM | [7] 97.7 µM | [9] 3.2 µM

OC1CCC(C2CCCCC2)CC1 (stereo unspecified)
inactive: [1] | [2] | [3] | [4] | [5] | [6] | [7] | [9] | [8]

CC(O)CO (stereo unspecified)
inactive: [1] | [2] | [3] | [4] | [5] | [6] | [7] | [9] | [8]

CCCCCCCCCCCCCCCS(=O)(=O)Oc1ccccc1
inactive: [1] | [2] | [3] | [4] | [5] | [7] | [9] | [8]

O=[N+]([O-])c1ccc(O)cc1
inactive: [1] | [2] | [3] | [4] | [5] | [7] | [9] | [8]

CC(C)(C)CC(C)(C)c1ccc(O)c(-n2nc3ccccc3n2)c1
inactive: [2] | [4] | [7]
active: [1] 36.9 µM | [3] 57.1 µM | [5] 48.9 µM | [6] 50.6 µM | [9] 62.6 µM | [8] 26.2 µM

CCCOC(=O)c1ccc(O)cc1
inactive: [1] | [2] | [3] | [4] | [5] | [6] | [7] | [9] | [8]

N#C[C@@H]1CC(F)(F)CN1C(=O)CNC1CC2CCC(C1)N2c1ncccn1 (stereo partly specified)
inactive: [1] | [2] | [3] | [4] | [5] | [6] | [7] | [9] | [8]

Cc1cc(CCN2CCN(c3nsc4ccccc34)CC2)cc2c1NC(=O)CC2(C)C
active: [3] 28.6 µM | [5] 15.7 µM | [7] 22.2 µM | [9] 18.2 µM
inactive: [1] | [2] | [4] | [8]

CC(C)(C)c1cc(C(C)(C)C)c(O)c(C(C)(C)C)c1
inactive: [1] | [2] | [3] | [4] | [5] | [6] | [7] | [9] | [8]

C[C@@H]1C[C@H]2[C@@H]3CCC4=CC(=O)C=C[C@]4(C)[C@@]3(F)[C@@H](O)C[C@]2(C)[C@@]1(O)C(=O)COP(=O)(O)O
inactive: [1]
active: [2] 9.81 µM | [3] 15.4 µM | [4] 94 µM | [5] 1.76 µM | [6] 37.7 µM | [7] 2.64 µM | [9] 27.5 µM | [8] 94 µM

CCCCCCCCCCCCc1ccccc1S(=O)(=O)O
active: [3] 116 µM | [5] 106 µM | [9] 120 µM
inactive: [1] | [2] | [4] | [6] | [7] | [8]

CCCCC(CC)COC(=O)CCCCC(=O)OCc1ccccc1 (stereo unspecified)
inactive: [1] | [2] | [3] | [4] | [5] | [7] | [9] | [8]

O=C(O)Cc1cc(I)c(Oc2cc(I)c(O)c(I)c2)c(I)c1
active: [1] 109 µM | [9] 72.2 µM | [8] 72.5 µM
inactive: [2] | [3] | [4] | [5] | [7]

CC(=O)NC1(c2cccc(F)c2)CCN(CC[C@@]2(c3ccc(Cl)c(Cl)c3)CN(c3ccccc3)C(=O)CO2)CC1
inactive: [2]
active: [1] 26.3 µM | [3] 36.3 µM | [4] 146 µM | [5] 31.6 µM | [6] 90.2 µM | [7] 151 µM | [9] 21.6 µM | [8] 18.7 µM

OCCC(F)(F)C(F)(F)C(F)(F)C(F)(F)C(F)(F)C(F)(F)F
inactive: [1] | [2] | [3] | [4] | [5] | [7] | [9] | [8]

COc1ccc([N+](=O)[O-])cc1N
inactive: [1] | [2] | [3] | [4] | [5] | [7] | [9] | [8]

CC1=C(/C=C/C(C)=C/C=C/C(C)=C/C(=O)O)C(C)(C)CCC1
inactive: [1] | [4] | [9] | [8]
active: [2] 114 µM | [3] 103 µM | [5] 109 µM | [7] 92.6 µM

CCCCCCCCC(=O)O
inactive: [1] | [2] | [3] | [4] | [5] | [7] | [9] | [8]

CN(C)C=O
inactive: [1] | [2] | [3] | [4] | [5] | [7] | [9] | [8]

CC[C@H](C)[C@@H](C(=O)O)n1sc2ccccc2c1=O
inactive: [1] | [2] | [3] | [4] | [5] | [7] | [9] | [8]

C=C(C)C(=O)OCCC(F)(F)C(F)(F)C(F)(F)C(F)(F)C(F)(F)C(F)(F)F
inactive: [1] | [2] | [3] | [4] | [5] | [7] | [9] | [8]

c1ccc2c(c1)Cc1ccccc1-2
inactive: [1] | [2] | [3] | [4] | [5] | [6] | [7] | [9] | [8]

O=C(OCCOCCOC(=O)c1ccccc1)c1ccccc1
inactive: [1] | [2] | [3] | [4] | [5] | [7] | [9] | [8]

CCC(C)(C)C1CCC(O)CC1 (stereo unspecified)
inactive: [1] | [2] | [4] | [5] | [6] | [7] | [8]
active: [3] 99.8 µM | [9] 122 µM

CCCCCCCCOC(=O)CCCCCCCCC(=O)OCCCCCCCC
inactive: [1] | [2] | [3] | [4] | [5] | [7] | [9] | [8]

CCCCCCC(=O)O
inactive: [1] | [2] | [3] | [4] | [5] | [7] | [9] | [8]
